Results on 59 compounds are retold here after PubChem BioAssay AID504332 (National Center for Advancing Translational Sciences (NCATS), 2011).

In all, about 350,000 compounds went through this assay and about 31,000 (8.9%) were called active. Another 15% or so got no clear call; they are omitted. The entries come from a sample that favours actives as a whole. Where a call stands in place of a potency, no number is given. A number with no mark means an inactive call. Calls follow the shape of the dose curve; as a rule, active = well fitted inhibition curve with a large enough effect; inconclusive = small, poorly fitted or top-dose-only effect; inactive = no such curve, though single readings can be large or run the other way.
Potency is read from the fitted curve at half-maximal effect.

Histone-lysine N-methyltransferase EHMT2 (Homo sapiens), sequence (Q96KQ7 913-1193 limits assumed): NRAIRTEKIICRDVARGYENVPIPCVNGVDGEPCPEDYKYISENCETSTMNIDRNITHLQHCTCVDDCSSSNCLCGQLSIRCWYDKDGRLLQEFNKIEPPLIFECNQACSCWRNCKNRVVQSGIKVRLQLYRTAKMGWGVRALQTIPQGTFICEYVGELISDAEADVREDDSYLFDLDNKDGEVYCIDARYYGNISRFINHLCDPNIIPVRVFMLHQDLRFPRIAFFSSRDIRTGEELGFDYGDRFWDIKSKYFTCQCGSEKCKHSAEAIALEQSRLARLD

The test has as its target Histone-lysine N-methyltransferase EHMT2 (Homo sapiens) (UniProt Q96KQ7). Kind of test: qHTS Assay for Inhibitors of Histone Lysine Methyltransferase G9a. Also: nearly all actives have a fitted effect of over 75% in size. The conditions noted are these: G9a H3K9 monomethylation, AlphaScreen, 2 h; series mostly up to 59 µM. In a few lines:
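G9a (20 nM) preincubated 15 min RT with compounds, then 500 nM biotinylated H3K9 peptide and 20 uM SAM added; 2 h RT reaction. Monomethyl-H3K9 product detected by AlphaScreen with anti-H3K9me1 antibody, streptavidin donor and anti-rabbit IgG acceptor beads.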
Turning to `COc1ccc(NC(=O)C(C)N2c3cccc4cccc(c34)S2(=O)=O)c(OC)c1` (centres undefined), the Potency entry was “inactive”. Take `CN1CN(C)c2ccc([N+](=O)[O-])c3cccc1c23`: the Potency is 50.1 µM (active). Take `O=C(NCC(c1ccco1)N1CCc2ccccc2C1)c1ccccc1Cl` (centres undefined): the Potency entry is “inactive”. As to `CCC(c1nnnn1C1CCCC1)N1CCN(C(=O)c2ccco2)CC1` (centres undefined), the Potency was 17.8 µM (active). As for `CC1CN(CC(=O)NC(C)c2ccccc2)CC(C)O1` (centres undefined), the Potency entry was “inactive”. For the compound `Cn1c(=O)c2sccc2n2c(CCC(=O)NCc3ccccc3Cl)nnc12`, the Potency result is “inactive”.

Take `COc1ccccc1C(=O)NC(CCSC)C(=O)N1CCN(C(C)=O)CC1` (centres undefined): the activity, negative = inhibition is 8.08% [at 12.7 µM]. Consider `Cc1ccc2c(c1)N(CC(=O)NCC1CCCO1)C(=O)CO2` (centres undefined), for which the activity, negative = inhibition was 12.4% [at 102 µM]. With `C=CCNc1nnc(C)c2ccccc12`, the activity, negative = inhibition is -0.456% [at 102 µM].

Turning to `CCc1ccc2oc(-c3ccc(NC(=O)c4cc5ccccc5o4)cc3)nc2c1`, the Potency result was “inactive”.

As for `CN(C)CCNC(=O)c1[nH]nc2c1CCc1ccccc1-2`, the Potency is 44.7 µM (active). `CNC(=O)c1ccc(-c2nc(CN3CCc4ccccc43)c(C)o2)cc1`: the activity, negative = inhibition is -0.994% [at 12.7 µM].

On to `CCOc1ccc2nc(NCCNS(=O)(=O)c3ccccc3)c(C#N)cc2c1`, for which the Potency was 50.1 µM (active). Still for that read-out and setting: the result for `CC1=C(c2ccc(C)c(C)c2)S(=O)(=O)NC1=NCc1ccccc1Cl` reads “inactive”; that for `CCOC(=O)N1CCN(CC(=O)Nc2ccc(F)cc2)CC1`, “inactive”.

As for `CCC(=O)Nc1sc(C(=O)N2CCCCC2)c(C)c1C#N`, the activity, negative = inhibition is -5.42% [at 102 µM].

`CCOC(=O)c1ccc(NC(=O)C2CC(=O)NC(=Nc3ccc(C)c(C)c3)S2)cc1` (centres undefined): the Potency entry was “inactive”. Same read-out and setting: the result for `O=C(CN1CCCCC1)Nc1ccccc1C(=O)NC1CC1` reads “inactive”; that for `O=C(CC1Nc2ccccc2NC1=O)Nc1ccccc1NC(=O)CC1Nc2ccccc2NC1=O` (centres undefined), “inactive”. As for `COc1cccc2sc(NNC(=O)c3nc4ccccc4s3)nc12`, the Potency is 12.6 µM (active).

For the compound `CN(C)S(=O)(=O)N1CCC(Oc2cccc(C(=O)NCCCC3CCCC3)c2)CC1`, the activity, negative = inhibition was 69.6% [at 102 µM]. As to `CCOC(=O)c1ccc(NC(=O)c2ccc(NC(=O)C3CCCO3)cc2)cc1` (centres undefined), the Potency result was “inactive”. Regarding `CCN(CC)c1ccc(/C=N/NC(=O)CNC(=O)c2cccnc2)cc1`, the Potency entry was “inactive”. Turning to `Cc1ccc(CN2CCCn3nc(C(=O)NCc4ccccc4Cl)cc3C2=O)cc1`, the Potency result was “inactive”. As to `COc1ccccc1NC(=O)c1oc2ccccc2c1NC(=O)COc1ccccc1OC`, the Potency entry was “inactive”. Same read-out and setting: the same measure for `CS/C(=C\C(=O)c1ccco1)Nc1ccccc1Cl`: 50.1 µM (active); for `CC(C)NC(=O)NC(=O)COC(=O)c1ccc(NC(=O)CC#N)cc1`: “inactive”.

On to `COc1ccc(CCNC(=O)CCc2c(C)nc3c(c(C)nn3-c3ccc(C)c(C)c3)c2C)c(OC)c1OC`, for which the Potency result is “inactive”. Still for that read-out and setting: the same measure for `Cc1ccc(/C=N/NC(=O)c2sccc2OCc2ccc(F)cc2)cc1`: “inactive”.

As to `Cc1cc(C)cc(NC(=S)NCCc2c[nH]c3ccccc23)c1`, the Potency was 39.8 µM (active). On to `Cc1ccc(NC(=O)CSc2cccc3cccnc23)c(C)c1`, for which the activity, negative = inhibition is -27.5% [at 102 µM]. The same measure, in the same setting: the result for `Cc1cc(C)n(-c2ccc(C(=O)O)cc2[N+](=O)[O-])n1` reads -35.8% [at 102 µM].

Consider `O=C(COc1ccc(Cl)cc1)N(Cc1ccco1)Cc1ccco1`, for which the Potency entry is “inactive”. On the same count and under the same terms, the same measure for `FC(F)(F)c1ccc(-n2cn[nH]c2=S)cc1`: 8.91 µM (active); for `Cc1cc(C)cc(NC(=O)C(c2ccccc2)N2CCN(CC(=O)N3CCCC3)CC2)c1` (centres undefined): 50.1 µM (active); for `O=S(=O)(O)c1nc2ccccc2n1Cc1ccc(Cl)cc1Cl`: “inactive”.

Regarding `CN(C)CCOC1c2ccccc2-c2ccccc21`, the Potency is 22.4 µM (active). As for `CCOC(=O)c1c(-c2ccc(-c3ccccc3)cc2)csc1NC(=O)CCC(=O)O`, the activity, negative = inhibition was -35% [at 102 µM]. As for `COC(=O)C1=C(c2ccccc2)c2ccccc2S(=O)(=O)N1CC(=O)Nc1ccccc1C(F)(F)F`, the Potency entry was “inactive”.

Take `CCc1ccccc1NC(=O)CSc1nnc(-c2ccccc2)c(-c2ccccc2)n1`: the Potency entry is “inactive”. `COC(=O)[C@@H](NC(=O)Nc1cc(Cl)ccc1C)C(C)C`: the Potency result was “inactive”. On the same count and under the same terms, the result for `COc1cccc2cc(C(N)=O)/c(=N\NC(=O)c3ccccc3)oc12` reads “inactive”. On to `CCn1c(SCC(=O)NNC(=O)c2ccc(OC)cc2)nnc1C(C)C`, for which the Potency entry is “inactive”. In the case of `COc1ccc(N2CCN(C(=S)Nc3ccc(S(N)(=O)=O)cc3)CC2)cc1`, the Potency is 8.91 µM (active). Still for that read-out and setting: the result for `COc1ccc(S(=O)(=O)Nc2c(C)n(C)n(-c3ccccc3)c2=O)cc1` reads “inactive”. Consider `COc1ccc(CN2CCN(Cc3cn(C)nc3-c3ccccc3)CC2CCO)c(C)c1C` (centres undefined), for which the Potency result is “inactive”. The same measure, in the same setting: the result for `COC(=O)c1ccc2c(C(C)(C)O)c(C(C)(C)O)[nH]c2c1` reads “inactive”; that for `COC(=O)c1ccccc1NC(=O)c1ccc2c(=O)n3c(nc2c1)CCCCC3`, “inactive”; that for `COC(=O)N/N=C/c1cn(CCCOc2ccc(C)cc2)c2ccccc12`, “inactive”. Same read-out and setting: the result for `COc1ccccc1CNC(=O)c1ccc(-n2c(C)cc3c2CCCC3)cc1` reads “inactive”. On the same count and under the same terms, the same measure for `C=CCn1c(CCc2ccc(OC(C)C)cc2)n[nH]c1=S`: “inactive”; for `CCc1ccc(NC(=O)N2CCN(c3ccccc3)CC2)cc1`: “inactive”.

Turning to `COc1ccc(CC(=O)NC2CCSc3ccccc32)cc1OC` (centres undefined), the Potency entry is “inactive”. The same measure, in the same setting: the same measure for `Cc1cc(C)nc(NS(=O)(=O)c2ccc(N/C=C\C(=O)c3cccs3)cc2)n1`: 50.1 µM (active). On the same count and under the same terms, the result for `CCc1ccc(C(=O)COC(=O)c2ccco2)cc1` reads “inactive”; that for `Cc1ccc(CNS(=O)(=O)c2ccc(-c3cc(C(F)(F)F)on3)s2)cc1`, “inactive”. The same measure, in the same setting: the same measure for `CN(C(=O)c1ccno1)c1nnc(-c2cccnc2)s1`: “inactive”. For `COc1ccc(-c2cc(C3CCN(c4ncccc4[N+](=O)[O-])CC3)[nH]n2)cc1`, the Potency was 50.1 µM (active).

Take `CN(Cc1ccccc1)C(=O)CSc1nc2ccccc2[nH]1`: the Potency entry is “inactive”.
